Data: the supplement of paper PMC6555819

tested on: PPARg homodimer (NR concentration 180 nM); test: PBM binding z-score (relative to random genomic background probes); higher = stronger binding; sequences stand for … in GC…GCGATTGACAGCGTAGAATGAAGG
Outline: (§1)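 Antibodies against each partner of ligand-free nuclear receptor dimers (one per run) detected binding on custom Agilent 4×180K protein-binding microarrays after 1 h incubation. The double-stranded probes had 34-nt variable regions carrying direct-repeat seeds, single-nucleotide variants, half-site ablations and random human genomic background sequences. Binding z-scores, from regression-normalized fluorescence, use the random background probes as reference.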

Row | Sequence | PBM binding z-score
1 | CGAACTAGGGCATCCAGGACAGTGAATACATTGA | 0.204
2 | TCGAATAGGTTAGTCGGGGCATTCAGCCAACATA | 0.278
3 | TCTGGGAGGACACGAAAGGTCAGAGCTCGACATC | 2.76
4 | CCGAGTAGGTTATGGGGCATACAGGCAACGGTGA | 1.1
5 | CAGCCTAGGTCAGGGCCAGTTTAGGAGGAACGTT | 0.437
6 | TAGCCTAGGTCAAGGGCCAGTATACCACGCGAAC | 1.63
7 | ACTAGTTGGTCAGCTGAGGTCATACACAATTCGG | 3.38
8 | CGTCCAAGGTCAAGGTCAGTCAAAGAGACTCGAA | 4.54
9 | AGTCAAAGTTCGTCTAGGTAACGTAAGATATGCT | 1.41
10 | CGTTAAAGTTCAACTAAGGTAACGTAAAGCACGC | 2.84
11 | ACTTACGGGTCAACGAGGGTATAGCACGCGTATA | 2.05
12 | ATCTCTAAGTAAAGATAGTTCAGTGAATGCAAAT | 1.3
13 | GATACAGGGTCAGCTAGAGGCTAGAGTATGGAAA | 2.09
14 | CCAGACAGGTGAGAAGGGAACTCAGCCTCGATTA | 0.62
15 | CCTGCTAAGTCAATGGTCAGCTAAAGCAGCTCGC | -0.2
16 | CTACCAAGGTGAACAAGGTCGCTGATTACTATTC | 0.663
17 | CCTGCTAGGTCATGATCAGCTAATCTACAGTATG | 0.98
18 | TCTAGCAGGACAGAGGGTCACTCAAGAGGTACGG | 0.414
19 | ACTAGCAGGCCAAGTTTGGTTCACTCAAACAAAG | -0.521
20 | ATCTCTAGCTAACAAGTTCAGTGAAAGAGAGGAC | 0.988

Row | Sequence | PBM binding z-score
21 | TCTATCAGGCCAGAGGGTCACTCAAGAGGTACGG | 1.01
22 | GTACCAAGGTGCATAGGTCGTTGATGAGTAGGCG | 0.243
23 | GCTATTACTTGAAAGGGCAACCGAATGATTCTCG | 0.811
24 | TGTCAAAGTTCAGAGGTAACGTAAGTATCCACAC | 2.26
25 | TGGAGTAGGTTAGGGGCATTCAGAATGGCGTCGA | 2.02
26 | CCTTACGGGTCACTCCAGTTTATAGCATCGGAGT | 2.32
27 | CCGTCTGGGGCAGAAAGGTTACCATACCATCCGG | 0.553
28 | CCTAGTTGGTCAGGAGGGCACACACCGGATATGA | 1.22
29 | TCTATTCGTTGATTAGGGCAACCGAAACAGCGGA | 0.326
30 | GCTGCTAGGTCCGGTTGGTCAGCTAACGGGTACG | -1.32
31 | GGAACGAGGGCAAAGTGGATAGCATCTGTCGACG | 1.42
32 | GCTAGCAGGCCATTTGGGTCTCTCAATGACGGGC | -0.8
33 | ATCGAAAGTTCGAAGGTGAGTATACCCACCCGAA | 0.595
34 | AGAATGAGGTTATTAAAATCAGGGAATTGCGGTC | 0.649
35 | ATCTCTAGGTAACAAGTTCAGTGGAAGAGAGGAC | 1.43
36 | GGAACGAGGGCAAAGTTGAAAGCATCTGTCGACG | 0.811
37 | TCTTTTAGATCAAAGGTTAAGAAAGCCGAAGCCT | 1.05
38 | AGAGCGAGGGCACGCTGAGTTGATAGCAGAGTAG | 0.251
39 | ACTCGGAGGACAAAGGTCTGAGCTACGCCAGTGA | 0.144

tested on: PXR:RXRa (NR concentration 270 nM, RXRa partner concentration 90 nM); test: as above
Outline: as §1

Row | Sequence | PBM binding z-score
40 | CGAACTAGGGCATCCAGGACAGTGAATACATTGA | -0.0736
41 | TCGAATAGGTTAGTCGGGGCATTCAGCCAACATA | 0.59
42 | TCTGGGAGGACACGAAAGGTCAGAGCTCGACATC | 4.23
43 | CCGAGTAGGTTATGGGGCATACAGGCAACGGTGA | -0.123
44 | CAGCCTAGGTCAGGGCCAGTTTAGGAGGAACGTT | 1.03
45 | TAGCCTAGGTCAAGGGCCAGTATACCACGCGAAC | 1.28
46 | ACTAGTTGGTCAGCTGAGGTCATACACAATTCGG | 5.65
47 | CGTCCAAGGTCAAGGTCAGTCAAAGAGACTCGAA | 4.99
48 | AGTCAAAGTTCGTCTAGGTAACGTAAGATATGCT | 1.99
49 | CGTTAAAGTTCAACTAAGGTAACGTAAAGCACGC | 5.26
50 | ACTTACGGGTCAACGAGGGTATAGCACGCGTATA | 4.29
51 | ATCTCTAAGTAAAGATAGTTCAGTGAATGCAAAT | 0.808
52 | GATACAGGGTCAGCTAGAGGCTAGAGTATGGAAA | 2.29
53 | CCAGACAGGTGAGAAGGGAACTCAGCCTCGATTA | -0.225
54 | CCTGCTAAGTCAATGGTCAGCTAAAGCAGCTCGC | -0.405
55 | CTACCAAGGTGAACAAGGTCGCTGATTACTATTC | 1.7
56 | CCTGCTAGGTCATGATCAGCTAATCTACAGTATG | 1.19
57 | TCTAGCAGGACAGAGGGTCACTCAAGAGGTACGG | 1.48
58 | ACTAGCAGGCCAAGTTTGGTTCACTCAAACAAAG | 0.287
59 | ATCTCTAGCTAACAAGTTCAGTGAAAGAGAGGAC | 1.36

Row | Sequence | PBM binding z-score
60 | TCTATCAGGCCAGAGGGTCACTCAAGAGGTACGG | 1.83
61 | GTACCAAGGTGCATAGGTCGTTGATGAGTAGGCG | 0.269
62 | GCTATTACTTGAAAGGGCAACCGAATGATTCTCG | 0.499
63 | TGTCAAAGTTCAGAGGTAACGTAAGTATCCACAC | 3.39
64 | TGGAGTAGGTTAGGGGCATTCAGAATGGCGTCGA | 1.18
65 | CCTTACGGGTCACTCCAGTTTATAGCATCGGAGT | 6.04
66 | CCGTCTGGGGCAGAAAGGTTACCATACCATCCGG | 0.821
67 | CCTAGTTGGTCAGGAGGGCACACACCGGATATGA | 0.369
68 | TCTATTCGTTGATTAGGGCAACCGAAACAGCGGA | 0.454
69 | GCTGCTAGGTCCGGTTGGTCAGCTAACGGGTACG | -0.574
70 | GGAACGAGGGCAAAGTGGATAGCATCTGTCGACG | 0.489
71 | GCTAGCAGGCCATTTGGGTCTCTCAATGACGGGC | -0.469
72 | ATCGAAAGTTCGAAGGTGAGTATACCCACCCGAA | 1.16
73 | AGAATGAGGTTATTAAAATCAGGGAATTGCGGTC | 1.13
74 | ATCTCTAGGTAACAAGTTCAGTGGAAGAGAGGAC | 1.66
75 | GGAACGAGGGCAAAGTTGAAAGCATCTGTCGACG | 2.03
76 | TCTTTTAGATCAAAGGTTAAGAAAGCCGAAGCCT | 2.05
77 | AGAGCGAGGGCACGCTGAGTTGATAGCAGAGTAG | 1.05
78 | ACTCGGAGGACAAAGGTCTGAGCTACGCCAGTGA | -0.428
